# Test results taken from PubChem BioAssay (NCATS).
# Results filed as inconclusive are left out. The source made the active and inactive calls. Unless noted, the call rests on the fitted dose curve; in most records, active means well fitted curve in the direction sought with a large enough effect; inconclusive means small, poorly fitted or top-dose-only effect, or another doubt; inactive means no such curve, though single readings can be large; an effect the other way counts as inactive or inconclusive.
# Columns and labels:
# [1] = qHTS drug screen for cell cycle checkpoint inhibitors in PARPi-resistant BRCA-mutant ovarian cancer cell lines. (AID 1963452; calls by dose curve); settings: PEO1/OlaR viability, CellTiter-Glo luminescence, 96 h, stronger effect = lower value
# How it was run: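 PEO1, PEO4 and PEO1/OlaR ovarian cancer cells, 600 per well, exposed 96 h at 37C to a dilution series. Viability read by CellTiter-Glo luminescence, normalized to DMSO and empty wells; activity summarized as Z-AUC.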
# [2] = qHTS for identification of novel therapeutic agents for treatment of microphthalmiaassociated transcription factor (MiT) renal cell carcinoma (RCC) (AID 1963991); settings: CellTiter-Glo, 48 h, stronger effect = lower value
# How it was run: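 Three TFE3-fusion RCC lines (UOK109, UOK124, UOK145), 500 cells/well in complete medium, were treated with MIPE 4.0 compounds for 48 hours at 37 C. Viability was by CellTiter-Glo luminescence, normalized to DMSO (100%) and empty wells (0%); curves fitted over 11 concentrations.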
# [3] = qHTS profiling for inhibitors of Plasmodium falciparum proliferation (AID 504749); further: potency means the concentration at half of the fitted maximal effect;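 on activity, negative = inhibition: 0% = DMSO vehicle and full inhibition = artemisinin control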; on all read-outs here: nearly all actives have a fitted effect of over 60% in size; settings: P. falciparum in erythrocytes, SYBR Green DNA, 72 h; for activity, negative = inhibition: at 28.7 µM (top of the series)
# How it was run: (§1)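 Readout was DNA-dye fluorescence from lysed cultures, ex 485/em 535 nm. Parasitized red cells had grown 72 h with compound; data scaled between 0.29 uM artemisinin and DMSO wells and corrected using vehicle-only plates.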
# [4] = system: 3D7; assay: as above; settings: P. falciparum in erythrocytes, SYBR Green DNA, 72 h; series mostly up to 28.7 µM
# How it was run: as §1
# [5] = system: 7G8; assay: as above; settings: P. falciparum in erythrocytes, SYBR Green DNA, 72 h; series mostly up to 28.7 µM
# How it was run: as §1
# [6] = system: AA1029; assay: as above; settings: P. falciparum in erythrocytes, SYBR Green DNA, 72 h; series mostly up to 28.7 µM
# How it was run: as §1
# [7] = system: AS120; assay: as above; settings: P. falciparum in erythrocytes, SYBR Green DNA, 72 h; series mostly up to 28.7 µM
# How it was run: as §1
# [8] = system: ATS189; assay: as above; settings: P. falciparum in erythrocytes, SYBR Green DNA, 72 h; series mostly up to 28.7 µM
# How it was run: as §1
# [9] = system: ATS95; assay: as above; settings: P. falciparum in erythrocytes, SYBR Green DNA, 72 h; series mostly up to 28.7 µM
# How it was run: as §1
# [10] = system: C2A; assay: as above; settings: P. falciparum in erythrocytes, SYBR Green DNA, 72 h; series mostly up to 28.7 µM
# How it was run: as §1
# [11] = system: CP185; assay: as above; settings: P. falciparum in erythrocytes, SYBR Green DNA, 72 h; series mostly up to 28.7 µM
# How it was run: as §1
# [12] = system: CP191; assay: as above; settings: P. falciparum in erythrocytes, SYBR Green DNA, 72 h; series mostly up to 28.7 µM
# How it was run: as §1
# [13] = system: CP192; assay: as above; settings: P. falciparum in erythrocytes, SYBR Green DNA, 72 h; series mostly up to 28.7 µM
# How it was run: as §1
# [14] = system: CP194; assay: as above; settings: P. falciparum in erythrocytes, SYBR Green DNA, 72 h; series mostly up to 28.7 µM
# How it was run: as §1
# [15] = system: CP201; assay: as above; settings: P. falciparum in erythrocytes, SYBR Green DNA, 72 h; series mostly up to 28.7 µM
# How it was run: as §1
# [16] = system: CP203; assay: as above; settings: P. falciparum in erythrocytes, SYBR Green DNA, 72 h; series mostly up to 28.7 µM
# How it was run: as §1
# [17] = system: CP211; assay: as above; settings: P. falciparum in erythrocytes, SYBR Green DNA, 72 h; series mostly up to 28.7 µM
# How it was run: as §1
# [18] = molecular target: Nuclear receptor subfamily 1 group I member 2 (Homo sapiens) (UniProt O75469); assay: Dual reporter qHTS for agonist of Pregnane X Receptor (hPXR) against the NCATS DSHEA and TCM libraries: Luminescence readout (AID 1920059); settings: hPXR dual reporter cells, luciferase luminescence agonist; series mostly up to 40 µM; further: 0% is about no effect
# How it was run: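 hPXR-Luc HepG2 cells, 2000/well in 5% charcoal-stripped FBS medium, attached 5 h, then exposed 24 h at 37C to compounds. Viability by CellTiter-Fluor, then luciferase luminescence with ONE-Glo.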
# [19] = molecular target: Nuclear receptor subfamily 1 group I member 2 (Homo sapiens) (UniProt O75469); assay: Dual reporter qHTS for antagonist of Pregnane X Receptor (hPXR) against the NCATS DSHEA and TCM libraries: Luminescence Readout (AID 1920060); settings: hPXR dual reporter cells, luciferase luminescence, antagonist mode; series mostly up to 40 µM;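 further: HepG2 cells carrying hPXR luciferase reporter stimulated with rifampicin at 2 µM; 0% is about no effect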
# How it was run: (§2)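 hPXR-Luc HepG2 cells exposed 24 h at 37 C to compounds with 2 uM rifampicin in antagonist mode; luciferase luminescence measured by ONE-Glo, with CellTiter-Fluor viability read beforehand.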
# [20] = Dual reporter qHTS for antagonist of Pregnane X Receptor (hPXR) against the NCATS DSHEA and TCM libraries: Fluorescence Readout (AID 1920061); settings: PXR dual reporter cells, antagonist mode; series mostly up to 40 µM; further: 0% is about no effect
# How it was run: as §2
# [21] = measured here: PEO1 parental Z-AUC
# [22] = TFE3-RCC UOK109 viability, measured here: UOK109 Z-AUC
# [23] = TFE3-RCC viability, measured here: UOK124 Z-AUC
# [24] = TFE3-RCC viability, measured here: UOK145 Z-AUC
# Chain of Nuclear receptor subfamily 1 group I member 2 (Homo sapiens) (O75469 whole entry, looked up): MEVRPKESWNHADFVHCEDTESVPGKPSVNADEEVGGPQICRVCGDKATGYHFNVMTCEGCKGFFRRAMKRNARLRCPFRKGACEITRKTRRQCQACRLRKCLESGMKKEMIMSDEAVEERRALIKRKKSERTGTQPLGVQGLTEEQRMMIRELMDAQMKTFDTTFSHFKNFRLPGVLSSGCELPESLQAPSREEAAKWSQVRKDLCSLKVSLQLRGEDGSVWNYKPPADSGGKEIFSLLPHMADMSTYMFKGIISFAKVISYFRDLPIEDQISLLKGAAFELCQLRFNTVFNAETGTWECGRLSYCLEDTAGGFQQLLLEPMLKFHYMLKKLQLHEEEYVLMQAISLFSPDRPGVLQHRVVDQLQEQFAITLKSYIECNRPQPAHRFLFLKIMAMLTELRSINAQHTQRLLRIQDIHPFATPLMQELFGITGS
smiles,measurement,setting,value
NC(=O)OCC(COC(N)=O)c1ccccc1,Z-AUC,[1],0.532 (inactive)
same,Z-AUC,[1]; [21],1.02
same,Z-AUC,[1]; measured here: PEO4 Z-AUC,1.07
same,z-score,[2]; [22],0.961
same,z-score,[2]; [23],0.566
same,z-score,[2]; [24],-0.0858
same,"activity, negative = inhibition",[3]; parasite line A,12.4% (inactive)
same,"activity, negative = inhibition",[3]; parasite line B,14.7% (inactive)
same,Potency,[4],inactive
same,Potency,[5],inactive
same,Potency,[6],inactive
same,Potency,[7],inactive
same,Potency,[8],inactive
same,Potency,[9],inactive
same,Potency,[10],inactive
same,Potency,[11],inactive
same,Potency,[12],inactive
same,Potency,[13],inactive
same,Potency,[14],inactive
same,Potency,[15],inactive
same,Potency,[16],inactive
same,Potency,[17],inactive
CN1C2CCC1CC(OC(=O)C(CO)c1ccccc1)C2 (configuration not stated),Z-AUC,[1],0.435 (inactive)
same,Z-AUC,[1]; [21],0.73
same,Z-AUC,[1]; measured here: PEO4 Z-AUC,-0.0914
same,z-score,[2]; [22],0.361
same,z-score,[2]; [23],0.456
same,z-score,[2]; [24],0.45
OCCN(CCO)c1nc(N2CCCCC2)c2nc(N(CCO)CCO)nc(N3CCCCC3)c2n1,Z-AUC,[1],1 (inactive)
same,Z-AUC,[1]; [21],0.552
same,Z-AUC,[1]; measured here: PEO4 Z-AUC,0.489
CC(C)Cc1ccc(C(C)C(=O)O)cc1 (configuration not stated),Z-AUC,[1],1.42 (inactive)
same,Z-AUC,[1]; [21],1.49
same,Z-AUC,[1]; measured here: PEO4 Z-AUC,1.2
same,z-score,[2]; [22],0.767
same,z-score,[2]; [23],0.849
same,z-score,[2]; [24],0.507
same,"activity, negative = inhibition",[3]; parasite line A,5.92% (inactive)
same,"activity, negative = inhibition",[3]; parasite line B,6.46% (inactive)
same,Potency,[4],inactive
same,Potency,[5],inactive
same,Potency,[6],inactive
same,Potency,[7],inactive
same,Potency,[8],inactive
same,Potency,[9],inactive
same,Potency,[10],inactive
same,Potency,[11],inactive
same,Potency,[12],inactive
same,Potency,[13],inactive
same,Potency,[14],inactive
same,Potency,[15],inactive
same,Potency,[17],inactive
N[C@@H](Cc1c[nH]c2ccc(O)cc12)C(=O)O,Z-AUC,[1],-0.189 (inactive)
same,Z-AUC,[1]; [21],-0.312
same,Z-AUC,[1]; measured here: PEO4 Z-AUC,-0.162
same,z-score,[2]; [22],0.236
same,z-score,[2]; [23],0.415
same,z-score,[2]; [24],0.556
same,"activity, negative = inhibition",[3]; parasite line A,15.9% (inactive)
same,"activity, negative = inhibition",[3]; parasite line B,15.8% (inactive)
same,Potency,[4],inactive
same,Potency,[5],inactive
same,Potency,[6],inactive
same,Potency,[7],inactive
same,Potency,[8],inactive
same,Potency,[9],inactive
same,Potency,[10],inactive
same,Potency,[11],inactive
same,Potency,[12],inactive
same,Potency,[13],inactive
same,Potency,[14],inactive
same,Potency,[15],inactive
same,Potency,[16],inactive
same,Potency,[17],inactive
O=c1c(O)c(-c2ccc(O)c(O)c2)oc2cc(O)cc(O)c12,outcome,[18],inactive
same,outcome,[19],inactive
same,outcome,[20],inactive
same,Z-AUC,[1],0.194 (inactive)
same,Z-AUC,[1]; [21],0.475
same,Z-AUC,[1]; measured here: PEO4 Z-AUC,0.343
same,Potency,[4],12.6 µM (active)
same,Potency,[7],11.2 µM (active)
C[C@@H]1CC(=O)NN=C1c1ccc(NN=C(C#N)C#N)cc1,Z-AUC,[1],0.769 (inactive)
same,Z-AUC,[1]; [21],0.69
same,Z-AUC,[1]; measured here: PEO4 Z-AUC,0.452
OCCN1CCN(CCCN2c3ccccc3Sc3ccc(C(F)(F)F)cc32)CC1,Z-AUC,[1],0.453 (inactive)
same,Z-AUC,[1]; [21],0.459
same,Z-AUC,[1]; measured here: PEO4 Z-AUC,0.195
same,Potency,[3]; parasite line A,7.08 µM (active)
same,Potency,[3]; parasite line B,10 µM (active)
same,Potency,[4],7.08 µM (active)
same,Potency,[5],3.16 µM (active)
same,Potency,[6],12.6 µM (active)
same,Potency,[7],10 µM (active)
same,Potency,[8],8.91 µM (active)
same,Potency,[9],11.2 µM (active)
same,Potency,[10],12.6 µM (active)
same,Potency,[11],11.2 µM (active)
same,Potency,[12],7.94 µM (active)
same,Potency,[14],10.7 µM (active)
same,Potency,[15],8.49 µM (active)
same,Potency,[17],7.57 µM (active)
